Only some compounds are listed: those with a hit (about 0.42% of all), similar ones and a draw of the others.
GAA spleen mod: qHTS Assay for Inhibitors and Activators of Human alpha-Glucosidase From Spleen Homogenate; Lysosomal alpha-glucosidase (Homo sapiens), P10253; human spleen homogenate, 4-MU-alpha-glucoside fluorescence; Potency, µM (highest dose often 79.9 µM), for the others: at the top dose activity change, negative = inhibition, hits mostly inhibitors; hit rate 0.006% among 240,000; AID 2112, 2009;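 further: 0% = enzyme with vehicle and -100% = no enzyme basal signal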
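AC50 values come from Hill-equation fits of concentration-response data, normalized to no-enzyme and full-activity controls. Enzyme source: 1 ug human spleen homogenate; 1 mM fluorogenic 4-MU glucoside, pH 5.0 citrate buffer, 37 C, 40 min.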
GAA inhib: qHTS Assay for Inhibitors of Human alpha-Glucosidase as a Potential Chaperone Treatment of Pompe Disease | Lysosomal alpha-glucosidase (Homo sapiens), P10253 | purified human GAA, 4-MU-alpha-glucoside fluorescence | Potency, µM (series often up to 76.9 µM), without a hit: top-dose activity change, negative = inhibition, actives largely listed as inhibitors | hit rate 0.005% among 200,000;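 further: plate controls were uninhibited enzyme wells for no effect and no-enzyme background for full effect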
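Compounds are titrated up to 77 uM against 4 nM human enzyme. Substrate 4-methylumbelliferyl-alpha-D-pyranoside (400 uM) reacts 20 min at room temperature in pH 5.0 buffer; liberated 4-methylumbelliferone is read at 440 nm.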
LMNA splice mod: qHTS Assay for Modulators of Lamin A Splicing; Potency, µM (top dose mostly 46.1 µM), inactives show top-dose ratio change, negative = inhibition, usual class: inhibitors; hit rate 0.01% among 200,000; HeLa LMNA splicing GFP/RFP minigene ratio, 48 h; active means well fitted inhibition curve with a large enough effect in the signal ratio, with a control signal flat, not every such curve was filed as active; inconclusive means small, poorly fitted or top-dose-only effect, or effect the other way, or a change in a side signal; the % refers to the signal ratio
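S3 HeLa stable clones carrying a lamin A-EGFP splicing minigene plus DsRed2 were seeded at 600 cells/well in Opti-MEM with 2% FBS, pin-dosed and incubated 48 h at 37°C. Acumen cytometry (488 nm) gave the GFP/RFP total-intensity ratio.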
GAA glycogen: qHTS Assay for Inhibitors and Activators of Human alpha-Glucosidase Cleavage of Glycogen; Lysosomal alpha-glucosidase (Homo sapiens), P10253; recombinant GAA, glycogen substrate, Amplex Red glucose oxidase fluorescence; Potency, µM (top dose mostly 76.4 µM), inactives show top-dose activity change, negative = inhibition, usual class: inhibitors; hit rate 0.38% among 300,000; AID 2100, 2009;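 further: 0% = full enzyme reaction and -100% = no-enzyme basal signal; the screen sought inhibitors and activators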
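Recombinant human enzyme (4 nM); glycogen substrate; 37 C, 40 min, pH 5.0. Readout: coupled glucose oxidase/Amplex Red fluorescence.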
N370S GC: qHTS Assay for Inhibitors and Activators of N370S glucocerebrosidase as a Potential Chaperone Treatment of Gaucher Disease; Potency, µM (doses to about 59.4 µM), for inactives: at the top dose activity change, negative = inhibition, hits mostly inhibitors; Lysosomal acid glucosylceramidase (Homo sapiens), P04062; N370S GC spleen homogenate, 4MU-glucoside fluorescence; hit rate 0.092% among 330,000; AID 2101, 2009;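 further: 0% = full enzyme activity and -100% = no enzyme basal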
The depositor's hits bear a star; [ ] = another dose, or the depositor's remark. Unless noted, the call rests on the fitted dose curve; in most records, active means well fitted curve in the direction sought with a large enough effect; inconclusive means small, poorly fitted or top-dose-only effect, or another doubt; inactive means no such curve, though single readings can be large; an effect the other way counts as inactive or inconclusive. Unless noted, on the % scale 0 is the no-effect control and ±100 the full control effect; potency means the concentration at half of the fitted maximal effect.

Results for CN1CCC(=O)N(CCN=[N+]=[N-])CC1 ?
GAA glycogen: 50.1µM*; N370S GC: 2.4%

Results for Oc1c(Cl)cc(Cl)cc1Cl ?
GAA spleen mod: 4.9%

What do the screens show for `CCCN(CCC)CCc1ccc(O)c(O)c1`?
GAA spleen mod: 0.3%; LMNA splice mod: inconclusive; N370S GC: 3.7%

Results for Cc1ccc2ccccc2c1C ?
GAA spleen mod: 1.2%

What do the screens show for `CCCCCCCCCCCC[N+](C)(C)CCOc1ccccc1`?
GAA spleen mod: 9.1%; LMNA splice mod: inconclusive; N370S GC: 4.47µM*

How did O=C1C2CCN(CC2)[C@@H]1Cc1ccc2ccccc2c1O do in these assays?
GAA spleen mod: -4.1%; GAA inhib: -4.4%; LMNA splice mod: 6.2%; GAA glycogen: 7.88µM*; N370S GC: -19.3%

What do the screens show for `CN1CC(C(=O)c2ccc(Cl)cc2)C(c2ccc(Cl)cc2Cl)C1` (stereo not drawn)?
GAA glycogen: 1.1%; N370S GC: 17.8µM*

What do the screens show for `ClC1=C(Cl)C(Cl)(C2(Cl)C(Cl)=C(Cl)C(Cl)=C2Cl)C(Cl)=C1Cl`?
GAA spleen mod: -5.3%; N370S GC: -6.7%

Results for CC1=C(O)C(=O)[C@H]2O[C@@H]2C1=O ?
GAA spleen mod: 2.4%; N370S GC: -5.5%

Results for O=C(CCC(=O)N1CCOc2ccc(Cl)cc21)N1CCC2(CC1)OCCO2 ?
GAA glycogen: 1.5%[76.3 µM]; N370S GC: -8.7%

What do the screens show for `NC1CCCC[C@H]1N` (stereo partly drawn)?
GAA spleen mod: -1.3%; N370S GC: 1.7%

Results for Cc1cc2c(C(C)C)c(O)c(O)c(C=O)c2c(O)c1-c1c(C)cc2c(C(C)C)c(O)c(O)c(C=O)c2c1O ?
GAA spleen mod: -2.5%; GAA inhib: inconclusive; LMNA splice mod: inconclusive; GAA glycogen: 8.91µM*; N370S GC: 11.3%

What do the screens show for `CC(C)Nc1ccc(Nc2ccccc2)cc1`?
GAA spleen mod: -10.5%; LMNA splice mod: 1.41µM*; N370S GC: -11.7%

How did O=C1C(Cl)=C(Cl)C(=O)C(Cl)=C1Cl do in these assays?
GAA spleen mod: -8.7%; N370S GC: -7.7%

Results for O=C(O)C1Sc2[nH]c(=O)sc2C2c3cc(Cl)ccc3OC(=O)C12 (stereo not drawn) ?
GAA spleen mod: 5.3%; GAA inhib: 5.8%; LMNA splice mod: 0.1%; GAA glycogen: 15.8µM*; N370S GC: 11.2%

How did COc1cc(/C=N/NP(=S)(c2ccccc2)c2ccccc2)ccc1O do in these assays?
GAA spleen mod: -2.8%; GAA inhib: -4.6%; LMNA splice mod: 3.0%; GAA glycogen: 24.9µM*; N370S GC: inconclusive

Results for OCCCc1ccc(O)c(O)c1 ?
GAA spleen mod: -1.2%; GAA glycogen: 35.5µM*; N370S GC: 4.6%

Results for CN(C)C(=S)SC(=S)N(C)C ?
GAA spleen mod: -3.6%; LMNA splice mod: inconclusive; N370S GC: 4.5%

Results for CN1C(=O)C(Cc2cccc3ccccc23)C(=O)N(C)C1=O ?
GAA spleen mod: -3.5%; GAA inhib: -18.0%; LMNA splice mod: 4.4%; GAA glycogen: inconclusive; N370S GC: 5.0%

What do the screens show for `OC[C@@H]1[C@@H](O)[C@H](O)[C@H]2[C@@H](O)CCN21`?
GAA spleen mod: 28.2µM*; N370S GC: -6.2%

Results for CC1CC2(O)c3no[n+]([O-])c3CCC2N1O (stereo not drawn) ?
GAA spleen mod: -11.6%; GAA inhib: -4.8%; LMNA splice mod: 1.6%; GAA glycogen: inconclusive; N370S GC: 0.4%

What do the screens show for `O=C(NC1(C(F)(F)F)Oc2ccc(Cl)cc2O1)N1CCC2(CC1)OCCO2` (stereo not drawn)?
GAA spleen mod: -1.8%; GAA inhib: 1.6%; LMNA splice mod: inconclusive; GAA glycogen: 8.91µM*

Results for O=C(NC1(C(F)(F)F)Oc2ccccc2O1)N1CCC2(CC1)OCCO2 ?
GAA spleen mod: -0.6%; GAA inhib: -5.4%; LMNA splice mod: inconclusive; GAA glycogen: 5.62µM*; N370S GC: 0.3%

What do the screens show for `CCCCCCCCCCCCCCCC[N+](C)(C)C`?
GAA spleen mod: 3.3%; LMNA splice mod: inconclusive; N370S GC: inconclusive

Results for CC1CN(O)C2CCc3c(no[n+]3[O-])C12O (stereo not drawn) ?
GAA spleen mod: 5.7%; GAA inhib: 5.4%; LMNA splice mod: -6.5%; GAA glycogen: 8.84µM*; N370S GC: 4.1%

Results for CCOc1cc(-c2nc3c(C)cccn3c2NCC2CCCO2)ccc1O (stereo not drawn) ?
GAA spleen mod: -1.4%; GAA inhib: -10.0%; LMNA splice mod: -3.7%; GAA glycogen: 35.5µM*; N370S GC: 0.2%

What do the screens show for `O=C(N/N=C1/CN2CCC1CC2)c1cc2ccccc2cc1O`?
GAA spleen mod: -0.6%; GAA inhib: -0.6%; LMNA splice mod: 5.9%; GAA glycogen: 35.5µM*; N370S GC: -21.5%

How did O=c1cc(-c2ccc(O)c(O)c2)oc2cc(O)cc(O)c12 do in these assays?
GAA spleen mod: -0.7%; LMNA splice mod: inconclusive; GAA glycogen: 25.1µM*; N370S GC: inconclusive

How did CN1C2CCC1CC(OC(c1ccc(F)cc1)c1ccc(F)cc1)C2 (stereo not drawn) do in these assays?
GAA spleen mod: -10.7%; N370S GC: -20.3%

Results for CN1[C@@H]2CC[C@H]1CC(O[C@@H](c1ccccc1)c1ccc(Cl)cc1)C2 (stereo partly drawn) ?
GAA spleen mod: 0.2%; N370S GC: 7.94µM*

Results for O=C(c1ccccc1)N1CCC2(CC1)OCCO2 ?
GAA spleen mod: 9.0%; GAA inhib: inconclusive; GAA glycogen: -8.2%; N370S GC: -1.5%

What do the screens show for `ClP(Cl)(Cl)(Cl)Cl`?
GAA spleen mod: -1.9%; N370S GC: -0.7%

How did CN(C)c1ccc(N)cc1 do in these assays?
GAA spleen mod: -2.9%; N370S GC: -9.7%

How did Cc1ccc(O)cc1C do in these assays?
GAA spleen mod: -3.1%

Screens (PubChem)
